Sampled rows, rich in hits. Any-hit rate of the full collection: about 21%.
AMA1 RON2 block – inhibitors of Plasmodium falciparum AMA1-RON2 interaction | AID 720542 | Potency, µM (titrated, usually from 58.2 µM), most hits filed as inhibitors | 360,000 compounds, 0.2% hits | AlphaScreen AMA1-biotinylated RON2 peptide binding; note: nearly all actives have a fitted effect of over 45% in size
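AMA1 (3D7) with his tag at 25 nM final met compounds first, then biotinylated RON2 peptide at 25 nM; detection used donor plus acceptor beads, 10 µg/mL apiece, read by AlphaScreen after 30 min at room temperature.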
CHX counter – affects cycloheximide protein synthesis inhibition readout, counter-screen. cell reporter, cycloheximide protein synthesis inhibition counterscreen. max response, %. 300,000 compounds, 12% hits. AID 2314; in the data active = max response mostly above about 13%, no sharp cut-off; inactive = mostly below about 14%; note: read at 38.3 µM for the half of the compounds with a filed dose
Pf growth 96h – inhibits malaria parasite growth, 96 h | P. falciparum luciferase reporter growth, 96 h | Potency, µM (doses to about 28.7 µM), hits mostly inhibitors | 320,000 compounds, 6.9% hits | AID 504834
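Infected RBCs, 2% Hct / 0.05% parasitemia final; luciferase-reporter P. falciparum; cpd 96 h, 37 C, 5% CO2; luciferase detection reagent; luminescence.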
Pf growth 48h – P. falciparum growth inhibition at 48 hours (one generation) | P. falciparum luciferase growth in erythrocytes, 48 h | Potency, µM (series often up to 28.7 µM), usual class: inhibitors | 310,000 compounds, 5.9% hits | AID 504832
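Growth was read as firefly luciferase luminescence after a 48 h, 37 C, 5% CO2 exposure of compounds to reporter-bearing P. falciparum cultures (0.1% parasitemia, 2% hematocrit final) in Albumax-supplemented RPMI 1640.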
HCV inhibitor – HCV inhibition. Huh7.5.1 HCVcc-Cre infection, luciferase reporter, 44 h. Potency, µM (top dose mostly 41.8 µM), hits mostly inhibitors. 340,000 compounds, 3.4% hits. AID 651820
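A cell-based infection assay in which seeded cells (1,000 per well) receive test compound after 4 h, are inoculated with HCVcc-Cre at approximately 0.5 moi, and are incubated 44 h before luminescence detection.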
Shiga inhibitor – blocks Shiga toxin action in Vero cells | AID 2315 | 290,000 compounds, 9.2% hits | Vero cells, Shiga toxin protein synthesis inhibition reporter | inhibition, % at 38.7 µM; in the data active = inhibition mostly above about 28%, no sharp cut-off; inactive = mostly below about 43%
A number is an active result; 0 = inactive; ? = inconclusive; - = no result shown. Unless noted, calls come from the whole dose curve; as a rule, active = well fitted curve in the direction sought with a large enough effect; inconclusive = small, poorly fitted or top-dose-only effect, or another doubt; inactive = no such curve, though single readings can be large; an effect the other way counts as inactive or inconclusive.

SMILES | AMA1 RON2 block | CHX counter | Pf growth 96h | Pf growth 48h | HCV inhibitor | Shiga inhibitor
COc1ccccc1N1CCN(CCCNC(=O)C2CCCN(c3ncnc4c3nc3n4CCCCC3)C2)CC1 (centres undefined) | 0 | 0 | ? | ? | 13µM | 0
CC(CCN(C)C)OC(=O)c1ccc(C(C)c2ccccc2)o1 (centres undefined) | 0 | 18 | ? | 0 | 0 | 0
CCN(CC)C(=O)Oc1ccc2oc(=O)cc(-c3cc4cccc(OC)c4o3)c2c1 | 0 | 0 | 0 | 0 | 11µM | 0
Cc1cc(NS(=O)(=O)c2ccc(NC(=O)/C=C/c3ccc(Br)cc3)cc2)no1 | 0 | 0 | 0 | 0 | - | 0
CCOC(=O)c1ccc(NC(=O)N2CCN(CCc3ccccc3)CC2)cc1 | 0 | 20.1 | - | ? | ? | 0
CCc1nnc(NC(=O)c2ncc(Cl)c(Cl)c2Cl)s1 | 0 | 0 | 0 | 0 | ? | 0
O=C(O)[C@@H]1[C@H]2C[C@H]3c4[nH]c5ccccc5c4CCN3C[C@@H]2CC[C@@H]1O | 0 | - | 7.4µM | ? | 0 | -
CCC(COC(=O)NC)NC(=O)Oc1cccc(C)c1 (centres undefined) | 0 | 0 | ? | 0 | 0 | 0
O=C(C1CCC(=O)N(C2CC2)C1)N(CCO)Cc1ccccc1 (centres undefined) | 0 | 0 | ? | 0 | 0 | 0
COc1ccc(-n2c(SCC(=O)NCC3CCCO3)nc3c(c2=O)SC(C)C3)cc1 (centres undefined) | 0 | 0 | ? | 11.7µM | 0 | 0
CCCCC[n+]1ccn(-c2nc3ccccc3nc2[N-]S(=O)(=O)c2ccc(C)cc2)c1 | 0 | 0 | ? | 0 | 0 | 0
O=C(NCCO)c1ccc(-c2cnc3cccnn23)cc1 | 0 | - | - | - | - | -
CC(=O)N1CCC(N2CCCC(C(=O)c3cccc(Cl)c3)C2)CC1 (centres undefined) | 0 | 0 | ? | 0 | 0 | 0
Nc1ccn(CC(=O)NCCNc2ccc([N+](=O)[O-])cn2)c(=O)n1 | 0 | - | 0 | 0 | ? | -
COc1ccc(C2=CCCCCC2)cc1OC | 0 | - | - | - | - | -
CCCC12CN3CC(CCC)(CN(C1)C3c1ccccn1)C2=O (centres undefined) | 0 | 0 | - | 9.28µM | 0 | 0
C[C@H](NC(=O)[C@@H]1CSC2c3ccccc3C(=O)N21)C(=O)NCc1c(F)cccc1Cl (some centres undefined) | 0 | 0 | 11.7µM | ? | 0 | 0
Cc1ccc(-n2c(SCC(=O)NCC3CCCO3)nc3c(c2=O)SCC3)cc1 (centres undefined) | 0 | 0 | 0 | 0 | 0 | 0
CC(NC(=O)COC(=O)c1ccc(N(C)C)cc1)c1ccccc1 (centres undefined) | 0 | 0 | 0 | 12µM | ? | 0
Cc1ccc(CN2C(=O)C(C)Nc3ncnc(N4CCOCC4)c32)cc1 (centres undefined) | 0 | - | 12µM | 10µM | 0 | -
Cc1c(C)n(Cc2ccccc2)c2ncnc(NCCN(C)C)c12 | 0 | 0 | 0 | ? | 0 | 0
CCOC(=O)CSc1nc2ccccc2c(=O)n1CC1COc2ccccc2O1 (centres undefined) | 0 | 0 | 0 | 0 | 2.5µM | 0
COc1cc2c(cc1OC)CN(C(=O)c1cccs1)CC2 | 0 | 0 | 0 | 0.657µM | 0 | 0
Fc1ccc(NC(=S)NC2CC3CCC(C2)N3Cc2ccco2)cc1 (centres undefined) | 0 | 0 | 0 | 0 | 0 | 0
CCN(CCNC(=O)C1CCCN(c2ncnc3c2nc2n3CCCCC2)C1)Cc1ccccc1 (centres undefined) | 0 | 0 | 10µM | ? | 0 | 0
SMILES | AMA1 RON2 block | CHX counter | Pf growth 96h | Pf growth 48h | HCV inhibitor | Shiga inhibitor
CC(=O)c1ccc(NC(=O)C(C)Sc2nnc(-c3ccncc3)n2C2CC2)cc1 (centres undefined) | 0 | - | - | - | 0 | -
CCN(CC)C(=O)Cn1cc(/C=C2\C(=O)NC(=O)N(c3ccccc3F)C2=O)c2ccccc21 | 0 | 8.5 | ? | 0 | 0 | 0
N#Cc1cccnc1N1CCN(C(=O)c2cccc3c2C(=O)c2ccc(-c4ccc(Cl)c(C(F)(F)F)c4)cc2S3(=O)=O)CC1 | 0 | - | - | - | ? | -
COc1cccc2cc(C(=O)NCc3ccccn3)c(=O)oc12 | 0 | 23 | ? | 0 | 0 | 0
COc1ccc(OC)c(C2=Nn3c(nnc3-c3cccc(OC(C)C)c3)SC2)c1 | 0 | 0 | ? | 8.3µM | 10µM | 0
COc1ccccc1-c1ccc(NC2CCCC2)nn1 | 0 | 24 | ? | 0 | ? | 55
Cc1cnc2c(N)cc(C)c(C)c2c1 | 0 | - | - | - | - | -
O=C(c1ccco1)N1CCN(S(=O)(=O)c2cccc(Cl)c2)CC1 | 0 | 0 | 0 | 0 | 0 | 0

Screens: PubChem BioAssay, National Center for Advancing Translational Sciences (NCATS)
